An excerpt weighted towards active compounds, which were near 2.1% of everything screened.
STAT3 SMM = binds human STAT3 on microarray | P40763 | Small molecule microarray, His-STAT3 binding, anti-His fluorescence | calls only | actives 0.2% (n = 17,000) | AID 624138;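 active = compounds whose four printed spots each show fluorescence over background unusually high for their array block, chance value under 7%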
p53 mut binder = binds human mutant p53 on microarray; calls only; small molecule microarray binding, anti-GST fluorescence; actives 0.4% (n = 17,000);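 active = compounds whose four printed spots each glow above background more than chance allows, each with a p-value under 7%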
NFkB SMM = binds human NF-kappa-B p105 on microarray | AID 624139 | calls only | P19838 | Small molecule microarray, anti-His fluorescence binding | actives 1.3% (n = 17,000);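 active = spot fluorescence over background significantly raised, with a chance value under 7% in all four replicate spots of the compound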;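 also: probe protein is his-tagged human p50 processed subunit at 1 µg/ml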
Myc binder = binders of human c-Myc; P01106; small molecule microarray, His-c-Myc binding, anti-His fluorescence; calls only; actives 1.5% (n = 17,000);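 active = spot fluorescence over background with P-value below 7% in all four replicate spots, showing protein binding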
Calls only; . = inactive; + = active, no number.

SMILES	STAT3 SMM	p53 mut binder	NFkB SMM	Myc binder
COC1CC(OC2CCC3(C)C(CCC4(O)C3CC(OC(=O)c3ccccc3)C3(C)C(O)(C(C)=O)CCC43O)C2)OC(C)C1OC1CC(OC)C(OC2OC(C)C(O)C(OC)C2O)C(C)O1 (stereo not given)	.	.	+	+
CC[C@@H](CO)NC(=O)[C@@H]1C=C2c3cccc4c3c(cn4C)C[C@H]2N(C)C1	.	.	.	+
CC[C@@H]1/C=C\C=C\C[C@H](C)[C@@H](O)[C@](C)(O)C(=O)[C@H](C)[C@@H](O)[C@H](C)C(=O)[C@H](C)[C@@H](O)[C@H](C)/C=C/C(=O)O[C@H]2[C@@H](C)[C@@H](CC1)O[C@@]1(CC[C@@H](C)[C@@H](C[C@H](C)O)O1)[C@@H]2C	.	.	.	.
Cc1ccc2c(c1)Cc1c(C(=O)NC3CCCCC3)nn(-c3ccc(Cl)cc3Cl)c1-2	.	.	+	.
CCC(C)[C@H]1C(=O)O[C@H](C(C)C)C(=O)N(C)[C@@H](C(C)C)C(=O)O[C@H](C(C)C)C(=O)N(C)[C@@H](C(C)C)C(=O)O[C@H](C(C)C)C(=O)N1C (stereo not given in full)	.	.	+	.
O=C1/C(=C/c2ccccc2)C[C@@]2(O)C3Cc4ccc(O)c5c4[C@@]2(CCN3CC2CC2)[C@H]1O5	.	.	.	.
O=C(O)C1C2CCC(O2)C1C(=O)NCCc1ccccc1 (stereo not given)	.	.	.	+
CO/C1=C/C(C)=C/[C@@H](C)[C@@H](O)[C@@H](C)C/C(C)=C/C=C\[C@H](OC)[C@@H]([C@@H](C)[C@@H](O)[C@H](C)[C@@]2(O)C[C@@H](O)[C@H](C)[C@@H](C(C)C)O2)OC1=O	.	.	.	.
CNCC(O)c1ccc(O)c(OC)c1 (stereo not given)	.	.	.	.
CCC(CO)NC(=O)C1C=C2c3cccc4[nH]cc(c34)CC2N(C)C1 (stereo not given)	.	.	+	+
CO[C@H]1[C@@H](O)[C@@H](C)O[C@@H](OC2CCC3(C)C(CC[C@@H]4[C@@H]3CCC3(C)C(C5=CC(=O)OC5)C(O)CC43O)C2)[C@@H]1O (stereo not given in full)	.	.	.	.
CC(=O)c1c(C)n(Cc2ccccc2)c2c(Cl)c(Cl)c(Cl)c(OCC(=O)O)c12	.	.	.	.

Assay outcomes (PubChem BioAssay)
